Among the test systems are HCT-15 colon; HT29 colon; SNB-75 CNS; U251 CNS; PC-3 prostate; SK-MEL-5 melanoma; UACC-62 melanoma; LOX IMVI melanoma; SK-MEL-28 melanoma.
What all share (assay): NCI-60 one-dose screen, 48 h (100 = growth as untreated, 0 = no growth, -100 = all killed)
Settings in all cases: 10 µM unless noted

The panel holds about 83,000 compounds, 20% with a hit somewhere; the sample as a whole holds those more often.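 In brief: 96-well plates, 48 h treatment, single concentration, percent growth endpoint.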 Activity calls are given as the source filed them. The calls were made as follows: active = growth percent below 10; inactive = the rest.

Take `C=C1C(=O)O[C@H]2[C@H](O)[C@@H](C)CCC/C(C)=C/CC[C@@]3(C)O[C@@H]3C[C@@H]12`: the growth is 96.3% (inactive) in the test with HCT-15 colon; 99.6% (inactive) with HT29 colon; 75.7% (inactive) in the test with SNB-75 CNS; 97.3% (inactive) in the test on U251 CNS; 46.5% (inactive) in the test on PC-3 prostate; 91.5% (inactive) with SK-MEL-5 melanoma. Further, the growth in the test on UACC-62 melanoma was 89% (inactive); in the test on LOX IMVI melanoma it was 92% (inactive); with SK-MEL-28 melanoma it was 95.1% (inactive).

Take `CC1=NN2C(=NC3=C(CCC/C3=C\c3ccc(Cl)cc3)C2c2ccc(Cl)cc2)S1` (stereo not given): the growth is 89.3% (inactive) in the test with HCT-15 colon; 48.1% (inactive) in the test on HT29 colon; 100% (inactive) with SNB-75 CNS; 85.9% (inactive) with U251 CNS; 95.3% (inactive) in the test on PC-3 prostate; 96.6% (inactive) in the test on SK-MEL-5 melanoma. The growth in the test with UACC-62 melanoma is 83% (inactive); in the test with SK-MEL-28 melanoma it was 99.3% (inactive).

For the compound `O=C1NCC(c2cc3ccccc3[nH]c2=O)Nc2ccccc21` (stereo not given), the growth was 106% (inactive) in the test with HCT-15 colon; 98.3% (inactive) in the test with HT29 colon; 99.6% (inactive) with SNB-75 CNS; 102% (inactive) in the test on U251 CNS; 93.2% (inactive) with PC-3 prostate; 97.2% (inactive) with SK-MEL-5 melanoma. In addition, the growth in the test on UACC-62 melanoma was 98.3% (inactive); in the test with LOX IMVI melanoma it was 98.5% (inactive); in the test with SK-MEL-28 melanoma it was 103% (inactive).

Consider `CSc1ccccc1C#C/C=C\C#Cc1ccccc1N1CCCC1=O`, for which the growth with HCT-15 colon was 37.6% (inactive); in the test with HT29 colon, 24.1% (inactive); in the test with SNB-75 CNS, 47% (inactive); with U251 CNS, 34.3% (inactive); with PC-3 prostate it was 46.2% (inactive); in the test on SK-MEL-5 melanoma it was 22.2% (inactive). The growth is 34.4% (inactive) with UACC-62 melanoma, 30.8% (inactive) in the test with LOX IMVI melanoma and 50.1% (inactive) in the test on SK-MEL-28 melanoma.

Take `COc1cc(-c2cc(/C=C3\CCCCC3=O)[nH]n2)cc(OC)c1OC`: the growth is 94.1% (inactive) in the test with HCT-15 colon; 100% (inactive) in the test on HT29 colon; 85.8% (inactive) in the test on SNB-75 CNS; 92.2% (inactive) in the test on U251 CNS; 89.2% (inactive) in the test on PC-3 prostate; 92.8% (inactive) in the test with SK-MEL-5 melanoma. In addition, the growth in the test on UACC-62 melanoma is 106% (inactive); with LOX IMVI melanoma, 93.8% (inactive); with SK-MEL-28 melanoma, 114% (inactive).

As for `COc1ccc(/C=C/C(=O)/C=C/c2cc3ccc(Cl)cc3[nH]c2=O)cc1`, the growth with HCT-15 colon is 87.4% (inactive); with HT29 colon, 80.6% (inactive); in the test with SNB-75 CNS it was 76.2% (inactive); in the test on U251 CNS, 53.3% (inactive); in the test on PC-3 prostate, 76.1% (inactive); in the test on SK-MEL-5 melanoma it was 98.6% (inactive). The growth in the test with UACC-62 melanoma was 72.1% (inactive); in the test on LOX IMVI melanoma, 48.5% (inactive); with SK-MEL-28 melanoma it was 103% (inactive).

In the case of `O=C(CCC(=O)OC1CCCC1)OC1CCCC1`, the growth in the test on HCT-15 colon was 93.6% (inactive); in the test on HT29 colon, 98.3% (inactive); in the test with SNB-75 CNS it was 77.3% (inactive); in the test with U251 CNS it was 92.2% (inactive); in the test on PC-3 prostate, 93.8% (inactive); in the test on SK-MEL-5 melanoma, 99.3% (inactive). In addition, the growth in the test on UACC-62 melanoma is 103% (inactive); with SK-MEL-28 melanoma, 99.3% (inactive).

Regarding `Cc1cccc(-n2c(C)nc3ccc(NC(=O)NCCCl)cc3c2=O)c1`, the growth was 93.8% (inactive) with HCT-15 colon; 106% (inactive) in the test with HT29 colon; 77.5% (inactive) in the test with SNB-75 CNS; 100% (inactive) in the test on U251 CNS; 93.5% (inactive) in the test with PC-3 prostate; 102% (inactive) with SK-MEL-5 melanoma. Further, the growth was 103% (inactive) in the test on UACC-62 melanoma, 95.6% (inactive) in the test with LOX IMVI melanoma and 113% (inactive) in the test with SK-MEL-28 melanoma.

On to `COc1ccc(/C=C/C(=O)c2ccc(B(O)O)cc2)cc1O`, for which the growth in the test on HCT-15 colon is 31.2% (inactive); in the test on HT29 colon, 64.6% (inactive); in the test with SNB-75 CNS it was 72.6% (inactive); in the test with U251 CNS it was 80.7% (inactive); in the test on PC-3 prostate it was 74.1% (inactive); in the test on SK-MEL-5 melanoma, 93% (inactive). Besides, the growth is 76.9% (inactive) with UACC-62 melanoma, 57.7% (inactive) with LOX IMVI melanoma and 90.3% (inactive) with SK-MEL-28 melanoma.

On to `Cc1ccc(Cn2c(-c3cccs3)nc3ccccc32)cc1`, for which the growth was 81.7% (inactive) with HCT-15 colon; 92.7% (inactive) in the test with HT29 colon; 62.2% (inactive) in the test on SNB-75 CNS; 85.5% (inactive) in the test with U251 CNS; 72.2% (inactive) in the test on PC-3 prostate; 82.4% (inactive) in the test with SK-MEL-5 melanoma. Moreover, the growth is 85.4% (inactive) with UACC-62 melanoma, 82.5% (inactive) with LOX IMVI melanoma and 111% (inactive) in the test with SK-MEL-28 melanoma.

`CC1CCN(C(=O)CSc2nc3sc4c(c3c(=O)[nH]2)CCCC4)CC1`: the growth was 102% (inactive) in the test with HCT-15 colon; 116% (inactive) in the test with HT29 colon; 99.5% (inactive) in the test on SNB-75 CNS; 95.5% (inactive) with U251 CNS; 100% (inactive) with PC-3 prostate; 91.8% (inactive) with SK-MEL-5 melanoma. In addition, the growth with UACC-62 melanoma was 105% (inactive); in the test with LOX IMVI melanoma, 86.4% (inactive); in the test with SK-MEL-28 melanoma it was 125% (inactive).

Regarding `Nc1c(C(=O)Nc2ccccc2)sc2nc3c(cc12)CN(Cc1ccccc1)CC3`, the growth in the test on HCT-15 colon was 73.3% (inactive); in the test with HT29 colon it was 78.8% (inactive); in the test on SNB-75 CNS, -46.2% (active); in the test with U251 CNS it was 75% (inactive); in the test with PC-3 prostate it was 67.3% (inactive); with SK-MEL-5 melanoma it was 85.6% (inactive). Moreover, the growth was 70.6% (inactive) in the test with UACC-62 melanoma, 67% (inactive) with LOX IMVI melanoma and 60.3% (inactive) with SK-MEL-28 melanoma.

On to `CCOC(=O)C1=C(CSC(=S)N(C2CCCCC2)C2CCCCC2)N(C)C(=O)NC1c1ccccc1` (stereo not given), for which the growth in the test with HCT-15 colon was 39.6% (inactive); in the test with HT29 colon, 22% (inactive); in the test on SNB-75 CNS, 71.8% (inactive); in the test with U251 CNS it was 39.5% (inactive); with PC-3 prostate, 21.6% (inactive); in the test on SK-MEL-5 melanoma, 14.7% (inactive). Besides, the growth in the test on UACC-62 melanoma was 46.1% (inactive); with LOX IMVI melanoma, 33% (inactive); in the test with SK-MEL-28 melanoma, 75.8% (inactive).

Regarding `COc1cc(-c2csc(NC(=O)Nc3ccc(Cl)cc3Cl)n2)cc(OC)c1OC`, the growth is 23% (inactive) with HCT-15 colon; 10.8% (inactive) in the test with HT29 colon; 4.13% (active) in the test with SNB-75 CNS; 25.7% (inactive) in the test with U251 CNS; 18.7% (inactive) with PC-3 prostate; 18.4% (inactive) in the test with SK-MEL-5 melanoma. Further, the results for the growth in the test on UACC-62 melanoma, in the test on LOX IMVI melanoma and in the test with SK-MEL-28 melanoma were 30.9% (inactive), 28.9% (inactive) and 62.6% (inactive), respectively.

Regarding `COc1cc(/C=C/C(=O)c2ccc(NC(=O)CN3CCN(c4cc5c(cc4F)c(=O)c(C(=O)O)cn5C4CC4)CC3)cc2)cc(OC)c1OC`, the growth was 18.2% (inactive) in the test on HCT-15 colon; -3.37% (active) with HT29 colon; 76.6% (inactive) in the test with SNB-75 CNS; -55.8% (active) in the test with U251 CNS; 21.5% (inactive) with PC-3 prostate; -42.9% (active) with SK-MEL-5 melanoma. The growth in the test on UACC-62 melanoma was -23.5% (active); in the test with LOX IMVI melanoma it was -54.7% (active); in the test with SK-MEL-28 melanoma, 34% (inactive).

For the compound `C/C1=C\CCC2(C)OC2CC2CCC(C)(O)C(CC1)C2(C)C` (stereo not given), the growth in the test with HCT-15 colon is 89.4% (inactive); in the test on HT29 colon, 107% (inactive); in the test on SNB-75 CNS it was 108% (inactive); with U251 CNS, 91% (inactive); in the test with PC-3 prostate, 85.2% (inactive); in the test on SK-MEL-5 melanoma it was 84.8% (inactive). For the same compound, the figures for the growth in the test with UACC-62 melanoma, with LOX IMVI melanoma and in the test with SK-MEL-28 melanoma were 88% (inactive), 101% (inactive) and 119% (inactive), respectively.

As to `CCO/C=N/NC(=O)c1ccncc1`, the growth in the test with HCT-15 colon was 108% (inactive); with HT29 colon it was 101% (inactive); in the test with SNB-75 CNS it was 93.3% (inactive); in the test with U251 CNS, 105% (inactive); with PC-3 prostate, 97.3% (inactive); with SK-MEL-5 melanoma, 104% (inactive). For the same compound, the values for the growth in the test with UACC-62 melanoma, in the test with LOX IMVI melanoma and in the test with SK-MEL-28 melanoma were 107% (inactive), 98.7% (inactive) and 108% (inactive), respectively.

With `C=CCc1cc(Cl)cc2c(OC(C)=O)c(C(C)=O)c(-c3ccccc3)nc12`, the growth was 108% (inactive) in the test with HCT-15 colon; 112% (inactive) in the test with HT29 colon; 85.6% (inactive) in the test with SNB-75 CNS; 105% (inactive) with U251 CNS; 96% (inactive) in the test on PC-3 prostate; 105% (inactive) with SK-MEL-5 melanoma. Besides, the values for the growth with UACC-62 melanoma, with LOX IMVI melanoma and with SK-MEL-28 melanoma were 101% (inactive), 97.3% (inactive) and 116% (inactive), respectively.

The record behind these values is PubChem BioAssay (NCI).
